The structures appear in SMILES notation. Hit rate of the full screen: of about 39,000 compounds, about 1,500 (3.8%) were called active. What follows is part of a selection rich in actives, with near analogues and random picks from the rest.

The assay has as its system HSkMC (human skeletal muscle cells). Briefly: cytotoxicity call (relative viability < 0.9). The settings on record: 10 µM.
Take `C[C@H]1CCCCO[C@H](CN(C)C(=O)Nc2cccc3ccccc23)[C@@H](C)CN([C@@H](C)CO)C(=O)c2cc(NS(=O)(=O)c3cn(C)cn3)ccc2O1`: the cytotoxicity call is “inactive”.
In the case of `C[C@@H]1CN([C@H](C)CO)C(=O)Cc2cc(NS(=O)(=O)c3ccccc3)ccc2O[C@H]1CN(C)Cc1ccc(-c2ccccc2)cc1`, the cytotoxicity call is “active”.
Regarding `CCc1nc2ccc(C(=O)Nc3cc(-c4ccccc4)ccc3OC)cn2c1N(CCN(C)C)CC1CC1`, the cytotoxicity call is “inactive”.
As for `C[C@@H]1CN([C@@H](C)CO)S(=O)(=O)c2ccc(C#CCN(C)C)cc2O[C@@H]1CN(C)Cc1ccc2c(c1)OCO2`, the entry is “inactive”; as for `COc1ccc(S(=O)(=O)Nc2ccc3c(c2)C(=O)N([C@@H](C)CO)C[C@@H](C)[C@@H](CN(C)Cc2ccc(C(F)(F)F)cc2)OCCCC[C@@H](C)O3)cc1`, “inactive”; as for `C[C@@H]1CN([C@H](C)CO)C(=O)c2cccc(NS(=O)(=O)c3cn(C)cn3)c2O[C@H]1CN(C)C(=O)Nc1ccc(F)cc1`, “inactive”.
Regarding `C[C@@H]1CN([C@@H](C)CO)C(=O)Cc2cc(NC(=O)Cn3cnnn3)ccc2O[C@@H]1CN(C)Cc1ccncc1`, the cytotoxicity call is “inactive”.
As to `C[C@H]1CN([C@@H](C)CO)C(=O)c2cc(/C=C/c3ccccc3)cnc2O[C@@H]1CN(C)S(=O)(=O)c1cn(C)cn1`, the cytotoxicity call was “inactive”.
The entry for `C[C@H](CO)N1C[C@H](C)[C@@H](CN(C)Cc2ccc(-c3ccccc3)cc2)Oc2ccc(NS(=O)(=O)c3ccc(Cl)cc3)cc2C1=O` is “active”; for `COc1ccc(CN(C)C[C@@H]2OCCCC[C@H](C)Oc3ccc(NS(=O)(=O)c4ccc(Cl)cc4)cc3C(=O)N([C@H](C)CO)C[C@H]2C)cc1` it is “inactive”; for `C[C@@H]1CN([C@@H](C)CO)C(=O)c2cc(NC(=O)Cc3ccccc3)ccc2O[C@@H](C)CCCCO[C@H]1CN(C)Cc1ccc(C(F)(F)F)cc1` it is “inactive”.
`NC(=O)NCC#Cc1ccc2c(c1)[C@]1(C(=O)N2)[C@H](C(=O)O)[C@H]2C(=O)O[C@H](c3ccccc3)[C@H](c3ccccc3)N2[C@@H]1c1ccc(OCCO)cc1`: the cytotoxicity call is “inactive”.
Take `C[C@@H]1CN([C@H](C)CO)C(=O)Cc2cc(NC(=O)Nc3ccc4c(c3)OCO4)ccc2O[C@@H]1CN(C)Cc1ccc(C(F)(F)F)cc1`: the cytotoxicity call was “active”.
As for `Nc1ncccc1-c1nc2ccc(-c3ccccc3)nc2n1-c1ccc(C2(N)CCC2)cc1`, the entry is “active”; as for `C[C@H](CO)N1C[C@H](C)[C@H](CN(C)S(=O)(=O)c2cn(C)cn2)Oc2c(NC(=O)Nc3ccc4c(c3)OCO4)cccc2C1=O`, “inactive”; as for `C[C@H](CO)N1C[C@H](C)[C@H](CN(C)Cc2ccc3c(c2)OCO3)OCCCC[C@H](C)Oc2ccc(NC(=O)Cc3ccccc3)cc2C1=O`, “inactive”.
As for `FC(F)(F)c1cc(NC(=S)Nc2ccc(Br)cc2-c2nn[nH]n2)cc(C(F)(F)F)c1`, the entry is “active”; as for `COc1ccc(CN(C)C[C@@H]2OCCCC[C@H](C)Oc3ccc(NC(=O)NC(C)C)cc3C(=O)N([C@H](C)CO)C[C@H]2C)cc1`, “inactive”.
Turning to `CC1=C2C/C=C(\C)[C@H](O[C@H]3O[C@@H](CO)[C@@H](O)[C@@H](O)[C@@H]3O)C/C=C(\C)C[C@@H]2OC1=O`, the cytotoxicity call was “inactive”.
For the compound `C[C@@H]1CN([C@H](C)CO)C(=O)c2cc(NC(=O)Nc3ccc(C(F)(F)F)cc3)ccc2O[C@H]1CN(C)Cc1ccccc1`, the cytotoxicity call is “active”.
Regarding `C[C@H](CO)N1C[C@H](C)[C@H](CN(C)C(=O)Nc2ccccc2)Oc2c(NC(=O)Nc3cccc4ccccc34)cccc2C1=O`, the cytotoxicity call was “inactive”.
As for `Cc1noc(C)c1NC(=O)Nc1ccc2c(c1)C(=O)N([C@@H](C)CO)C[C@H](C)[C@@H](CN(C)Cc1ccncc1)OCCCC[C@@H](C)O2`, the entry is “inactive”; as for `C[C@@H]1CN([C@@H](C)CO)C(=O)c2ccccc2-c2ccccc2CO[C@@H]1CN(C)Cc1ccccc1C(F)(F)F`, “inactive”.
In the case of `CC(C)NC(=O)N(C)C[C@H]1OCCCC[C@H](C)Oc2ccc(NS(C)(=O)=O)cc2C(=O)N([C@@H](C)CO)C[C@@H]1C`, the cytotoxicity call is “inactive”.
As to `C[C@@H]1CCCCO[C@H](CN(C)S(=O)(=O)c2cccs2)[C@@H](C)CN([C@H](C)CO)C(=O)c2cc(NC(=O)CCC(F)(F)F)ccc2O1`, the cytotoxicity call is “inactive”.
The entry for `C[C@H]1CN([C@@H](C)CO)C(=O)c2cc(NC(=O)Nc3ccc(C(F)(F)F)cc3)ccc2O[C@@H]1CN(C)Cc1ccc(C(=O)Nc2ccccc2N)cc1` is “inactive”; for `C[C@@H]1CCCCO[C@H](CN(C)CC2CCCCC2)[C@@H](C)CN([C@H](C)CO)C(=O)c2cc(NC(=O)Nc3cccc4ccccc34)ccc2O1` it is “active”; for `C[C@H](CO)N1C[C@H](C)[C@H](CN(C)Cc2ccc(Oc3ccccc3)cc2)Oc2ccc(NC(=O)Nc3cccc4ccccc34)cc2C1=O` it is “active”.
Turning to `Cc1ccc(S(=O)(=O)Nc2ccc3c(c2)CC(=O)N([C@@H](C)CO)C[C@H](C)[C@@H](CN(C)Cc2ccc(C(F)(F)F)cc2)O3)cc1`, the cytotoxicity call is “active”.
In the case of `CCc1nc2ccc(C(=O)NCCOc3ccc(OC)cc3)cn2c1N(CC)Cc1cccc(Br)c1`, the cytotoxicity call was “inactive”.
In the case of `C[C@@H]1CN([C@H](C)CO)C(=O)c2cc(N(C)C)ccc2O[C@@H](C)CCCCO[C@@H]1CN(C)S(=O)(=O)c1cn(C)cn1`, the cytotoxicity call was “inactive”.
Take `COC(=O)[C@H](Cc1ccccc1)NC(=O)[C@@H](N)CC(=O)O`: the cytotoxicity call was “inactive”.
As for `COc1ccc(CN(C)C[C@@H]2OCCCC[C@H](C)Oc3ccc(NC(=O)Nc4ccc(F)cc4)cc3C(=O)N([C@H](C)CO)C[C@@H]2C)cc1`, the entry is “inactive”; as for `C[C@@H]1CN([C@H](C)CO)C(=O)Cc2cc(NS(C)(=O)=O)ccc2O[C@H]1CN(C)S(=O)(=O)c1cccs1`, “inactive”.
The entry for `CCN1CCN(C2=C(NS(=O)(=O)c3ccc(Br)cc3)C(=O)c3ccccc3C2=O)CC1` is “inactive”; for `C[C@H]1CCCCO[C@H](CN(C)C(=O)NC2CCCCC2)[C@@H](C)CN([C@@H](C)CO)C(=O)c2cc(NS(=O)(=O)c3cccs3)ccc2O1` it is “inactive”; for `C[C@@H]1CN([C@@H](C)CO)C(=O)c2cc(C#CC(C)(C)O)cnc2O[C@H]1CN(C)C(=O)CN(C)C` it is “inactive”.
`C=CCC[C@@H](Cc1ccc(F)cc1)C(=O)OC[C@@H](Cc1c[nH]c2ccccc12)NC(=O)[C@@H](CC=C)CC(=O)N[C@@H](CO)Cc1ccccc1`: the cytotoxicity call was “inactive”.
Take `COc1ccc(S(=O)(=O)Nc2ccc3c(c2)CC(=O)N([C@@H](C)CO)C[C@H](C)[C@@H](CN(C)S(=O)(=O)c2ccc(C)cc2)O3)cc1`: the cytotoxicity call is “inactive”.
As for `COc1ccc(S(=O)(=O)N(C)C[C@H]2Oc3c(NC(=O)c4ccncc4)cccc3C(=O)N([C@@H](C)CO)C[C@H]2C)cc1`, the entry is “inactive”; as for `Cc1cc(C(=O)Nc2cccc3c2O[C@H](CN(C)Cc2ccc(Oc4ccccc4)cc2)[C@@H](C)CN([C@@H](C)CO)C3=O)n(C)n1`, “inactive”.
As to `Cc1cc(Nc2ncc(Cl)c(Nc3ccccc3S(=O)(=O)C(C)C)n2)c(OC(C)C)cc1C1CCNCC1`, the cytotoxicity call is “active”.
On to `C[C@@H]1CN([C@H](C)CO)C(=O)c2cc(NC(=O)Cc3cn(C)c4ccccc34)ccc2O[C@H]1CN(C)Cc1ccc(-c2ccccc2)cc1`, for which the cytotoxicity call is “inactive”.
`O=C(Nc1ccc(C(F)(F)F)cc1)Nc1ccc2c(c1)[C@H]1C[C@H](CC(=O)N3CCc4ccccc4C3)O[C@H](CO)[C@H]1O2`: the cytotoxicity call is “active”.
Turning to `C[C@H](CO)N1C[C@H](C)[C@@H](CN(C)Cc2ccccc2)Oc2c(NC(=O)Nc3ccc(C(F)(F)F)cc3)cccc2C1=O`, the cytotoxicity call is “inactive”.
For `C[C@H]1CCCCO[C@H](CN(C)Cc2ccc(C(F)(F)F)cc2)[C@@H](C)CN([C@@H](C)CO)C(=O)c2cc(NC(=O)Cc3ccccc3)ccc2O1`, the cytotoxicity call is “inactive”.
As for `O=C(NO)c1cccnc1`, the entry is “inactive”.
As for `CCOc1cc2ncc(C#N)c(Nc3ccc(OCc4ccccn4)c(Cl)c3)c2cc1NC(=O)/C=C/[C@H]1CCCN1C`, the entry is “inactive”.
As for `Nc1nc(F)nc2c1ncn2[C@@H]1O[C@H](COP(=O)(O)O)[C@@H](O)[C@@H]1O`, the entry is “inactive”; as for `Cc1ccc(S(=O)(=O)Nc2ccc3c(c2)C(=O)N([C@H](C)CO)C[C@H](C)[C@H](CN(C)Cc2ccc(Cl)c(Cl)c2)O3)cc1`, “active”.
With `C[C@@H]1CCCCO[C@@H](CN(C)Cc2ccc3c(c2)OCO3)[C@@H](C)CN([C@H](C)CO)C(=O)c2cc(NC(=O)Nc3ccc(C(F)(F)F)cc3)ccc2O1`, the cytotoxicity call was “inactive”.
For `C[C@H](CO)N1C[C@H](C)[C@H](CN(C)C(=O)Nc2cccc3ccccc23)Oc2c(NC(=O)NC3CCCCC3)cccc2C1=O`, the cytotoxicity call is “inactive”.
As for `CC(C)NC(=O)N(C)C[C@H]1Oc2ccc(NC(=O)c3ccncc3)cc2CC(=O)N([C@H](C)CO)C[C@H]1C`, the entry is “inactive”; as for `Cc1ccc(S(=O)(=O)C[C@H](C)N2CCOCC2)c(S(=O)(=O)C[C@@H](C)N2CCOCC2)c1`, “inactive”.
For the compound `C[C@@H]1CN([C@@H](C)CO)C(=O)c2cc(NC(=O)CCC(F)(F)F)ccc2O[C@@H](C)CCCCO[C@H]1CN(C)C(=O)Nc1ccccc1`, the cytotoxicity call is “inactive”.
As for `C[C@H](CO)N1C[C@H](C)[C@@H](CN(C)C(=O)NC2CCCCC2)Oc2c(NC(=O)Nc3cccc4ccccc34)cccc2C1=O`, the entry is “active”; as for `C[C@@H]1CCCCO[C@@H](CN(C)C(=O)NC2CCCCC2)[C@H](C)CN([C@@H](C)CO)C(=O)c2cc(NC(=O)Cc3ccccc3)ccc2O1`, “inactive”.
With `COc1ccccc1CN(C)C[C@H]1OCc2ccccc2-c2c(n(C)c3ccccc23)C(=O)N([C@H](C)CO)C[C@@H]1C`, the cytotoxicity call was “inactive”.
For `C[C@@H]1CN([C@H](C)CO)C(=O)Cc2cc(NC(=O)Cc3cn(C)c4ccccc34)ccc2O[C@H]1CN(C)Cc1ccc(Cl)c(Cl)c1`, the cytotoxicity call was “active”.
Take `C[C@@H]1CN([C@H](C)CO)C(=O)CCCn2nncc2CO[C@@H]1CN(C)S(=O)(=O)c1ccc(-n2cccn2)cc1`: the cytotoxicity call is “inactive”.
Take `C[C@@H]1CN([C@H](C)CO)C(=O)c2cc(NC(=O)Nc3cccc4ccccc34)ccc2O[C@@H](C)CCCCO[C@H]1CN(C)Cc1ccccc1`: the cytotoxicity call is “inactive”.
The entry for `NC1CCN(C(=O)c2c[nH]c3ccccc23)CC1` is “inactive”; for `CNC(=O)CN1C(=O)[C@@H]2[C@@H](C1=O)[C@@H]1C=C[C@@H]2C1` it is “inactive”.
In the case of `C[C@@H]1CCCCO[C@@H](CN(C)C(=O)C2CCCCC2)[C@@H](C)CN([C@H](C)CO)C(=O)c2cc(NS(=O)(=O)c3ccc(Cl)cc3)ccc2O1`, the cytotoxicity call was “active”.
As for `COc1ccccc1C(=O)Nc1ccc2c(c1)C(=O)N(C)[C@@H]1CC[C@H](CC(=O)NCc3ccc(Cl)c(Cl)c3)O[C@H]1CO2`, the entry is “inactive”; as for `C[C@@H]1CN([C@@H](C)CO)C(=O)c2cc(NC(=O)C3CCCCC3)ccc2O[C@@H](C)CCCCO[C@H]1CN(C)Cc1ccc2c(c1)OCO2`, “inactive”.

Values taken from the antibiotic and cytotoxicity screens of Wong et al. (2023).
